Hit rate of the full screen: of about 63,000 compounds, about 1,100 (1.7%) were called active. What follows is part of a selection rich in actives, with near analogues and random picks from the rest. Potency and affinity values are given separately. Unmarked numbers belong to inactive results. Cut-off read from the data, not from the text of the source: active = cytotoxicity above about 50%; inactive = the rest.
Assay: HPDE-C7 pancreatic duct cell viability loss – fluorescence, HTS (AID 430);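 note: cells exposed to compound for 48 hours before viability readout; 0% = vehicle and 100% = reference cytotoxic drug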
Details: HPDE-C7 pancreatic duct cells viability, at 10 µM, active compounds read high

First: CCc1ccc2[nH]c(=O)c(C(c3nnnn3CCOC)N3CCN(c4ccccc4F)CC3)cc2c1 (stereo unspecified)
Second: O=C(CSc1nnnn1Cc1ccccc1)N1CCN(c2ccccc2)CC1
The cytotoxicity of the first is lower: -22% for the first, 7.7% for the second.

Going from `Cc1cc(NCCCN)nc(-c2ccccc2O)n1` to `Cc1cc(Nc2ccccc2)nc(-c2ccccc2O)n1`, the cytotoxicity falls from 16.4% to -2.9%.

Going from `Cc1cc(C)nc(NCCCc2ccccc2)n1` to `CCCCOc1cc(C)nc(NCc2ccccc2)n1`, the cytotoxicity falls from -5.9% to -30.8%.

Compared with `O=c1[nH]c2ccc(S(=O)(=O)N3CCCCC3)cc2[nH]1`, `O=C(c1cc(S(=O)(=O)N2CCCCC2)c(Cl)cc1N1CCOCC1)N1CCOCC1` is lower in cytotoxicity: -1.4% for the first, -5.8% for the second.

Going from `CCOC(=O)c1ccccc1NCN1C(=O)CSC1=O` to `CCOC(=O)C1CCN(C(=O)Nc2ccccc2Cl)CC1`, the cytotoxicity rises from -1.8% to 4%.

First: Cc1cc(=O)[nH]c(/N=C(\N)Nc2cccc3ccccc23)n1
Second: Cc1nn(CC(=O)NCc2ccccc2)c(=O)c2ccccc12
The cytotoxicity of the first is higher: 0.5% for the first, -4.9% for the second.

Compared with `COc1ccc(C2C3=C(N=C4SCC(=O)N42)c2ccccc2CC3)cc1OC` (stereo unspecified), `COc1ccc(C(=O)N(CN2CCCC2=O)c2nccs2)cc1OC` is lower in cytotoxicity: 19.3% for the first, 6.2% for the second.

Compared with `O=C(O)c1ccccc1-c1ccccc1C(=O)NCc1ccco1`, `O=C(NC(C(=O)c1ccccc1)n1ccc(=O)[nH]c1=O)c1ccccc1` (stereo unspecified) is higher in cytotoxicity: 0.7% for the first, 23.4% for the second.

First: Cn1c(=O)cc(OCC(=O)N2CCCc3ccccc32)c2ccccc21
Second: Cc1cccn2c(=O)c3cc(C(=O)N4CCc5ccccc54)n(C)c3nc12
The cytotoxicity of the first is lower: -9.1% for the first, 10.4% for the second.

Compared with `Cc1cc(C)c2nc(NC3=NCN(CCN4CCOCC4)CN3)nc(C)c2c1`, `Cc1ccc2c(c1)c1ncnc(N3CCOCC3)c1n2C` is lower in cytotoxicity: -7.5% for the first, -13.7% for the second.

Compared with `COc1cc(C)c(C(C)C)cc1S(=O)(=O)N1CCN(C)CC1`, `COc1cc(Cl)c(S(=O)(=O)n2cnc(C)c2)cc1Cl` is higher in cytotoxicity: -22.7% for the first, -0.2% for the second.

Going from `Clc1ccc(OCc2nc(-c3ccncc3)no2)c(Cl)c1` to `Cn1c(-c2ccc3c(c2)OCO3)cnc1NCc1ccc(Cl)cc1`, the cytotoxicity rises from -6.9% to 43.1%.

First: Cc1ccc2c(c1)c1ncnc(N3CCN(c4ccccc4)CC3)c1n2C
Second: Cc1cccn2c(=O)c3cc(C(=O)N4CCN(c5ccccc5)CC4)n(C)c3nc12
The cytotoxicity of the first is higher: -1.6% for the first, -18.3% for the second.

First: O=C(c1ccc(S(=O)(=O)N2CCC(c3nc4ccccc4s3)CC2)cc1)N1CCOCC1
Second: CC(NS(=O)(=O)c1ccc(OCC(=O)N2CCOCC2)c(Cl)c1)c1ccccc1 (stereo unspecified)
The cytotoxicity of the first is lower: 1.1% for the first, 3.2% for the second.

Going from `Cc1cccc(NS(=O)(=O)c2cccs2)n1` to `Cc1cccc(NC(=O)C2CCCN(S(=O)(=O)c3cccc4cccnc34)C2)c1` (stereo unspecified), the cytotoxicity falls from -0.9% to -12.3%.

Going from `COc1ccc(NC(=O)N(CCC(C)C)C(C)c2ccccn2)c(OC)c1` (stereo unspecified) to `COc1ccc(-c2ccc(SCC(=O)NCc3ccco3)nn2)cc1OC`, the cytotoxicity rises from -1.9% to 7.2%.

Compared with `COc1ccc(C(=O)c2coc3ccc(O)c(CN4CCCCC4)c23)cc1`, `O=c1c(-c2ccccc2)coc2c(CN3CCCC3)c(O)ccc12` is lower in cytotoxicity: 14.9% for the first, 5.3% for the second.

First: c1ccc(-c2cnc(CSc3ncnc4sccc34)o2)cc1
Second: COc1ccccc1Cn1c(=O)c2ccccc2n2c(Sc3ncnc4sccc34)nnc12
The cytotoxicity of the first is lower: -9% for the first, 38.5% for the second.

Going from `COC(=O)c1ccc(Oc2c(C)oc3c(CN4CCN(C)CC4)c(O)ccc3c2=O)cc1` to `COc1ccc(N2CCN(C(=O)c3cc4c(-c5cccc(OC)c5)nn(C)c4s3)CC2)cc1`, the cytotoxicity rises from -9.6% to -2.7%.

Compared with `Cc1cc(NC(=O)Cn2cc(C(F)(F)F)cc(Cl)c2=O)no1`, `Cc1cc(NC(=O)COC(=O)CSCc2ccc(Cl)c(Cl)c2)no1` is lower in cytotoxicity: 4.3% for the first, -5.6% for the second.

Compared with `CCOC(=O)N1CCN(C(=O)c2cccc(OC)c2OC)CC1`, `CCOC(=O)N1CCN(C(=O)CSc2nnc(-c3cccc(OC)c3)o2)CC1` is lower in cytotoxicity: 6.7% for the first, -7.7% for the second.

Compared with `COCCNc1ncnc2c1cnn2Cc1ccc(Cl)cc1`, `CCCc1ccc(Oc2cn[nH]c2-c2ccc(O)cc2O)cc1` is higher in cytotoxicity: 31.2% for the first, 44.2% for the second.

Compared with `O=C(Nc1ccc(F)cc1)C1CCCN(S(=O)(=O)c2cccc3cccnc23)C1` (stereo unspecified), `O=C(NCc1ccco1)C1CCCCN1S(=O)(=O)c1ccc(F)cc1` (stereo unspecified) is higher in cytotoxicity: -10.4% for the first, -4.3% for the second.

Going from `COC(=O)c1ccc(CSc2nc(N3CCOCC3)c3c(c2C#N)CC(C)(C)OC3)o1` to `Cc1c(C(=O)NCCc2ccccc2)oc2ccc(S(=O)(=O)N3CCOCC3)cc12`, the cytotoxicity falls from 16.6% to -7.6%.

Compared with `CCSc1nc(N)c2c3c(sc2n1)CN(C)CC3`, `CCCN(C(=O)Cc1nc(N)n[nH]1)C1(C(=O)Nc2c(C)cccc2C)CCCCC1` is higher in cytotoxicity: -22% for the first, -7.4% for the second.

Compared with `O=C(COc1ccccc1)N(Cc1ccco1)C1CCS(=O)(=O)C1` (stereo unspecified), `Cc1ccc(OCC(=O)N2CCN(C3=NS(=O)(=O)c4ccccc43)CC2)cc1` is higher in cytotoxicity: -19.1% for the first, 0.8% for the second.

Going from `CCCc1ccc(OCC(=O)O)cc1` to `COc1ccc(C(O)P(=O)(O)CCc2ccccc2)cc1` (stereo unspecified), the cytotoxicity falls from 3% to -28.1%.

First: COc1ccc(O)c(-c2[nH]ncc2C(=O)c2ccccc2C)c1
Second: COc1ccccc1C(=O)Nc1ccc2c(c1)nc(CCNC(C)=O)n2C
The cytotoxicity of the first is lower: -8.4% for the first, -7.3% for the second.

Compared with `Cn1c(-c2ccc3c(c2)OCO3)cnc1NCc1ccccc1`, `COCCN1Cc2cccc(C(=O)NCc3ccc4c(c3)OCO4)c2C1=O` is lower in cytotoxicity: -1.6% for the first, -2.7% for the second.

Compared with `Cc1cccc2cc(CN(CC3CCCO3)C(=O)NC3CCCCC3)c(=O)[nH]c12` (stereo unspecified), `O=C(CCC1CCCCC1)N1CCN(Cc2ccc3c(c2)OCO3)CC1` is lower in cytotoxicity: -7.6% for the first, -7.9% for the second.

Going from `CN(Cc1ccccc1)S(=O)(=O)c1ccc(C(=O)Nc2nnc(C3CC3)o2)cc1` to `CCN(CC)S(=O)(=O)c1ccc(-c2nnc(SCC(=O)Nc3ccc4c(c3)OCO4)o2)cc1`, the cytotoxicity falls from 28.3% to 3.5%.

Going from `Cn1nnc(NC(=O)c2ccc(C(C)(C)C)cc2)n1` to `COc1cccc(CNC(=O)c2nnn(CC(=O)Nc3ccc(C)c(C)c3)c2N)c1`, the cytotoxicity rises from -6.6% to 0.7%.

Going from `Cc1cccn2c(=O)c3cc(C(=O)N4CCN(C(=O)c5ccco5)CC4)n(C)c3nc12` to `CCNC(=O)c1cc2c(=O)n3cccc(C)c3nc2n1C`, the cytotoxicity falls from 3.5% to -0.7%.

Compared with `COCCn1c(=N)c(C(=O)NCCc2ccccc2)cc2c(=O)n3cccc(C)c3nc21`, `Cc1cccn2c(=O)c3cc(C(=O)NCCN4CCOCC4)c(=N)n(CCc4ccccc4)c3nc12` is higher in cytotoxicity: -51.7% for the first, 4.4% for the second.

Going from `CCCCNC(=O)c1cc2c(=O)n3cccc(C)c3nc2n1C` to `CC1Cc2ccccc2N1C(=O)c1cc2c(=O)n3ccccc3nc2n1C` (stereo unspecified), the cytotoxicity rises from -12.6% to 13.4%.

First: O=C(CSc1nnc(-c2ccco2)o1)NC1CC2CCC1C2 (stereo unspecified)
Second: O=C(CCCn1c(=S)[nH]c2ccccc2c1=O)N1CCOCC1
The cytotoxicity of the first is higher: -3.3% for the first, -24.3% for the second.

Compared with `Cc1noc(C(=O)Nc2ccc3c(c2)OCO3)c1Cl`, `Cc1c(C(=O)Nc2ccc(F)cc2)oc2ccc(S(=O)(=O)N3CCC4(CC3)OCCO4)cc12` is lower in cytotoxicity: 19.1% for the first, 11.5% for the second.

First: CCOCCOC(=O)COc1ccc(N2C(=O)c3ccccc3C2=O)cc1
Second: CCOc1ccccc1OCCCCN1CCCC1
The cytotoxicity of the first is lower: -18.5% for the first, 3% for the second.

First: Cn1nc(-c2ccc(Cl)cc2)c2cc(C(=O)N3CCN(c4ccccn4)CC3)sc21
Second: CC(C)NC(=O)c1cnc(N2CCN(c3ccccn3)CC2)c2ccccc12
The cytotoxicity of the first is higher: -0.6% for the first, -9.4% for the second.

First: COC(=O)c1c(C)oc(C)c(C(=O)OC)c1=O
Second: CCOC(=O)c1c(C)oc2c1cc(O)c1ccccc12
The cytotoxicity of the first is lower: 1.7% for the first, 15.4% for the second.

First: c1ccc(-c2nc(-n3ccnc3)nc(-n3ccnc3)n2)cc1
Second: c1ccc(-c2nc(N3CCCCCC3)nc(-n3ccnc3)n2)cc1
The cytotoxicity of the first is higher: 20.1% for the first, -19.9% for the second.

Compared with `c1ccc(-c2nc(NC3CC3)nc(-n3ccnc3)n2)cc1`, `c1ccc(-c2nc(N3CCN(c4ccccc4)CC3)nc(-n3ccnc3)n2)cc1` is higher in cytotoxicity: 9.6% for the first, 43% for the second.

Going from `Cc1ccc(C(N)=S)c(C)c1` to `Cc1c(C(=O)NCCC2=CCCCC2)oc2ccc(S(=O)(=O)N3CCC4(CC3)OCCO4)cc12`, the cytotoxicity rises from -27.6% to 35.3%.

`Cc1c(C(=O)Nc2ccccc2Cl)oc2ccc(S(=O)(=O)N3CCC4(CC3)OCCO4)cc12` showed a cytotoxicity of 22.3%.

With `CCCCNc1cc(C)nc(NCc2ccccc2)n1` the cytotoxicity was 84.4% (active).
For `CC1=C(C)C(=O)NC(Nc2nc(C)c3cc(C)cc(C)c3n2)N1` (stereo unspecified), the cytotoxicity was 86.5% (active).
With `COc1ccc(-c2coc3c(CN4CCCCC4)c(O)c(CN4CCCCC4)c(O)c3c2=O)cc1` the cytotoxicity was 53.1% (active).
In the case of `O=c1[nH]nc(Sc2ncnc3sccc23)n1CCc1ccccc1`, the cytotoxicity is reported as 51.5% (active).
For `Cc1cc(NC(=O)COC(=O)C(Nc2ccc(C(F)(F)F)cc2Cl)C(C)C)no1` (stereo unspecified), the cytotoxicity was 54.8% (active).
In the case of `O=C(Nc1ccncc1)C1CCCN(S(=O)(=O)c2cccc3cccnc23)C1` (stereo unspecified), the cytotoxicity is reported as 53.3% (active).
With `CCCc1ccc(Oc2cn[nH]c2-c2ccc(O)c(C)c2O)cc1` the cytotoxicity was 103% (active).
In the case of `Cn1c(-c2ccc3c(c2)OCO3)cnc1NCc1cccc(Cl)c1`, the cytotoxicity is reported as 71.3% (active).
With `CCNC(=O)c1cc2c(=O)n3cccc(C)c3nc2n(CCc2ccccc2)c1=N` the cytotoxicity was 61.3% (active).
For `COCCNC(=O)c1cc2c(=O)n3cccc(C)c3nc2n1C`, the cytotoxicity was 52.8% (active).
With `Cc1cccn2c(=O)c3cc(C(=O)N4c5ccccc5CC4C)n(C)c3nc12` (stereo unspecified) the cytotoxicity was 87.3% (active).
With `CC(C)Nc1nc(-c2ccccc2)nc(-n2ccnc2)n1` the cytotoxicity was 58.3% (active).
In the case of `Cc1c(C(=O)Nc2cccc(Cl)c2)oc2ccc(S(=O)(=O)N3CCC4(CC3)OCCO4)cc12`, the cytotoxicity is reported as 55.3% (active).
With `Cc1c(C(=O)NCCC2=CCCCC2)oc2ccc(S(=O)(=O)N3CCOCC3)cc12` the cytotoxicity was 52.5% (active).

— PubChem BioAssay AID430 (Sanford-Burnham Center for Chemical Genomics, 2006)
